Results taken from PubChem BioAssay (NCI).
This is part of a sample that, as a whole, favours compounds with a hit. Of some 83,000 tested, about 20% had one in any assay.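 The test compound was applied at a single concentration to cells in 96-well plates for 48 hours, and percent growth was recorded.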 Unmarked numbers belong to inactive results. Active and inactive are the calls of the source. How the source made its calls: active means growth percent below 10; inactive means the rest.

Experiments:
Test in all cases: NCI-60 one-dose screen, 48 h (100 = growth as untreated, 0 = no growth, -100 = all killed)
Settings in all cases: 10 µM unless noted
NCI-H23 lung = tested on: NCI-H23 lung
NCI-H226 lung = tested on: NCI-H226 lung
NCI-H322M lung = tested on: NCI-H322M lung
HOP-62 NSCLC = tested on: HOP-62 NSCLC
NCI-H460 lung = tested on: NCI-H460 lung
NCI-H522 lung = tested on: NCI-H522 lung
A549/ATCC NSCLC = tested on: A549/ATCC NSCLC
786-0 renal = tested on: 786-0 renal
COLO 205 colon = tested on: COLO 205 colon
DU-145 prostate = tested on: DU-145 prostate
K-562 leukemia = tested on: K-562 leukemia
MALME-3M melanoma = tested on: MALME-3M melanoma
MDA-MB-231 breast = tested on: MDA-MB-231 breast
RXF 393 renal = tested on: RXF 393 renal
SF-268 CNS = tested on: SF-268 CNS
SF-295 CNS = tested on: SF-295 CNS
SF-539 CNS = tested on: SF-539 CNS
UACC-257 melanoma = tested on: UACC-257 melanoma
M14 melanoma = tested on: M14 melanoma

Which growth (NCI-H23 lung) does the source give for `CN1C2CCC1/C(=C\c1ccc(Cl)cc1)C(=O)/C2=C/c1ccc(Cl)cc1` here?
The growth was 62.4%.

What about the growth (NCI-H226 lung) of the same compound?
Its growth is 73.8%.

And the growth (NCI-H322M lung)?
The growth was 72.4%.

And the growth (HOP-62 NSCLC)?
The growth was 85.8%.

And the growth (NCI-H460 lung)?
Its growth is 47%.

What about the growth (NCI-H522 lung) of the same compound?
Its growth is 54.7%.

And the growth (A549/ATCC NSCLC)?
Its growth is 63.7%.

What about the growth (786-0 renal) of the same compound?
The growth was 75.4%.

And the growth (COLO 205 colon)?
Its growth is 41.7%.

What about the growth (DU-145 prostate) of the same compound?
The growth was 41.8%.

What about the growth (K-562 leukemia) of the same compound?
Its growth is 34.3%.

What about the growth (MALME-3M melanoma) of the same compound?
Its growth is 73.7%.

And the growth (MDA-MB-231 breast)?
The growth was 67%.

What about the growth (RXF 393 renal) of the same compound?
Its growth is 87.2%.

What about the growth (SF-268 CNS) of the same compound?
The growth was 60.5%.

And the growth (SF-295 CNS)?
Its growth is 77.4%.

And the growth (SF-539 CNS)?
The growth was 91.5%.

What about the growth (UACC-257 melanoma) of the same compound?
Its growth is 60.9%.

And the growth (M14 melanoma)?
The growth was 63.8%.

With `Nc1nc(NC2CC2)cc(-c2cccc(Cl)c2Cl)n1` as the compound, how does the growth (NCI-H23 lung) read?
The growth was 71.7%.

What about the growth (NCI-H226 lung) of the same compound?
Its growth is 92.3%.

And the growth (NCI-H322M lung)?
Its growth is 101%.

And the growth (HOP-62 NSCLC)?
Its growth is 47.1%.

What about the growth (NCI-H460 lung) of the same compound?
The growth was 27.6%.

What about the growth (NCI-H522 lung) of the same compound?
Its growth is 3.95% (active).

And the growth (A549/ATCC NSCLC)?
Its growth is 32.6%.

What about the growth (786-0 renal) of the same compound?
Its growth is 69.2%.

What about the growth (COLO 205 colon) of the same compound?
The growth was 44.1%.

And the growth (DU-145 prostate)?
Its growth is 78.3%.

And the growth (K-562 leukemia)?
Its growth is 18.9%.

And the growth (MALME-3M melanoma)?
The growth was 64.4%.

And the growth (MDA-MB-231 breast)?
Its growth is 66.8%.

And the growth (RXF 393 renal)?
Its growth is 73.3%.

What about the growth (SF-268 CNS) of the same compound?
Its growth is 67.6%.

And the growth (SF-295 CNS)?
Its growth is 55.7%.

And the growth (SF-539 CNS)?
Its growth is 55.7%.

What about the growth (UACC-257 melanoma) of the same compound?
The growth was 49.8%.

What about the growth (M14 melanoma) of the same compound?
The growth was 18.3%.

With `CC1=CC(=O)OC1C/C=C(\C)CCC1[C@@]2(C)CCC[C@@](C)(C(=O)O)C2CC[C@@]1(C)O` (stereo partly specified) as the compound, how does the growth (NCI-H23 lung) read?
Its growth is 68.4%.

What about the growth (NCI-H226 lung) of the same compound?
Its growth is 43.7%.

What about the growth (NCI-H322M lung) of the same compound?
The growth was 55%.

And the growth (HOP-62 NSCLC)?
Its growth is 51.7%.

And the growth (NCI-H460 lung)?
Its growth is 9.27% (active).

And the growth (NCI-H522 lung)?
Its growth is 59.3%.

And the growth (A549/ATCC NSCLC)?
Its growth is 29.3%.

And the growth (786-0 renal)?
The growth was 54.6%.

And the growth (COLO 205 colon)?
The growth was 86.7%.

And the growth (DU-145 prostate)?
The growth was 36.8%.

What about the growth (K-562 leukemia) of the same compound?
Its growth is 28.4%.

What about the growth (MALME-3M melanoma) of the same compound?
Its growth is 58.4%.

And the growth (MDA-MB-231 breast)?
Its growth is 34.3%.

What about the growth (RXF 393 renal) of the same compound?
The growth was 49.2%.

And the growth (SF-268 CNS)?
Its growth is 71.4%.

What about the growth (SF-295 CNS) of the same compound?
The growth was 85.5%.

What about the growth (SF-539 CNS) of the same compound?
The growth was 81.3%.

And the growth (UACC-257 melanoma)?
Its growth is 48.6%.

What about the growth (M14 melanoma) of the same compound?
Its growth is 25.7%.

With `CC(C)CC(=O)C(CCc1ccccn1)C(C)C` (stereo unspecified) as the compound, how does the growth (NCI-H23 lung) read?
Its growth is 98.4%.

What about the growth (NCI-H226 lung) of the same compound?
The growth was 97.9%.

What about the growth (NCI-H322M lung) of the same compound?
The growth was 116%.

What about the growth (HOP-62 NSCLC) of the same compound?
Its growth is 112%.

And the growth (NCI-H460 lung)?
The growth was 107%.

What about the growth (NCI-H522 lung) of the same compound?
The growth was 95.3%.

What about the growth (A549/ATCC NSCLC) of the same compound?
Its growth is 93.9%.

And the growth (786-0 renal)?
The growth was 105%.

What about the growth (COLO 205 colon) of the same compound?
The growth was 130%.

And the growth (DU-145 prostate)?
Its growth is 111%.

And the growth (K-562 leukemia)?
Its growth is 107%.

What about the growth (MALME-3M melanoma) of the same compound?
The growth was 109%.

And the growth (MDA-MB-231 breast)?
The growth was 108%.

And the growth (RXF 393 renal)?
The growth was 124%.

What about the growth (SF-268 CNS) of the same compound?
The growth was 103%.

And the growth (SF-295 CNS)?
The growth was 95.2%.

What about the growth (SF-539 CNS) of the same compound?
Its growth is 106%.

What about the growth (UACC-257 melanoma) of the same compound?
Its growth is 92.4%.

And the growth (M14 melanoma)?
The growth was 105%.
